{"source": "PubChem BioAssay (NCATS)", "note": "Results filed as inconclusive are left out. Calls of active or inactive are those of the source. The call rests on the fitted dose curve; in most records, active means well fitted curve in either direction with a large enough effect (not every such curve was filed as active); inconclusive means small, poorly fitted or top-dose-only effect, or another doubt; inactive means flat fitted curve, though single readings scatter. On the % scale 0 is the no-effect control and ±100 the full control effect.", "data": [{"assay": "AP1 Signaling Pathway (AID 357)", "settings": "ME-180 AP-1-bla reporter, EGF-induced, beta-lactamase ratio, 5 h; at 17.2 µM (top of the series)", "method_in_brief": "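AP-1-bla ME-180 cells with beta-lactamase reporter under AP-1 response element, stimulated with EC50 EGF; compounds titrated, 5 hours at 37 degrees Celsius. CCF4 read at 460/530 nm ratio; positive and negative modulators judged by AC50.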", "values": [{"smiles": "Nc1nc2c(c(=O)[nH]1)N(C=O)[C@H](CNc1ccc(C(=O)N[C@@H](CCC(=O)O)C(=O)O)cc1)CN2", "activity change, negative = inhibition": "-9.84% (inactive)"}, {"smiles": "CCN1CCN(C(=O)N[C@H](C(=O)N[C@@H]2C(=O)N3C(C(=O)O)=C(CSc4nnnn4C)CS[C@@H]23)c2ccc(O)cc2)C(=O)C1=O", "activity change, negative = inhibition": "6.77% (inactive)"}, {"smiles": "COc1ccc([C@@H]2CNC(=O)C2)cc1OC1CCCC1", "activity change, negative = inhibition": "-7.88% (inactive)"}, {"smiles": "CN(C)CC[C@H](c1ccc(Cl)cc1)c1ccccn1", "activity change, negative = inhibition": "15.5% (inactive)"}, {"smiles": "COc1ccc2c(c1OC)C(=O)OC2[C@H]1c2c(cc3c(c2OC)OCO3)CCN1C", "note": "(some centres not stated)", "activity change, negative = inhibition": "-2.27% (inactive)"}, {"smiles": "CN1[C@H]2CC(OC(=O)[C@@H](CO)c3ccccc3)C[C@H]1[C@H]1O[C@H]12", "note": "(some centres not stated)", "activity change, negative = inhibition": "19.5% (inactive)"}, {"smiles": "c1coc(CNc2ncnc3nc[nH]c23)c1", "activity change, negative = inhibition": "2.59% (inactive)"}]}]}
